PubChem BioAssay (NCI)
This is part of a sample that, as a whole, favours compounds with a hit. Of some 83,000 tested, about 20% had one in any assay.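 The endpoint reported here, percent growth, reads 100 for growth as untreated, 0 for no net growth and -100 for all cells dead.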 Values without a mark were called inactive. The source made the active and inactive calls. The calls were made as follows: active = growth percent below 10; inactive = the rest.

Columns and labels:
Assay in all cases: NCI-60 one-dose screen, 48 h (100 = growth as untreated, 0 = no growth, -100 = all killed)
Details in all cases: 10 µM unless noted
[1] = tested on: RPMI-8226 leukemia
[2] = tested on: OVCAR-8 ovarian
[3] = tested on: OVCAR-5 ovarian
[4] = tested on: OVCAR-4 ovarian
[5] = tested on: SK-OV-3 ovarian
[6] = tested on: IGROV1 ovarian
[7] = tested on: OVCAR-3 ovarian
[8] = tested on: HS 578T breast
[9] = tested on: NCI/ADR-RES ovarian
[10] = tested on: T-47D breast
[11] = tested on: BT-549 breast
[12] = tested on: MDA-MB-435 melanoma
[13] = tested on: SW-620 colon
[14] = tested on: MCF7 breast
[15] = tested on: HCT-116 colon
[16] = tested on: HCC-2998 colon
[17] = tested on: KM12 colon
[18] = tested on: SR leukemia

## CN(CSc1ccc(Cl)cc1)c1ccc(CSc2ccc(Cl)cc2)cc1
[1]
  growth: 18%
[2]
  growth: 93.3%
[3]
  growth: 120%
[4]
  growth: 67.9%
[5]
  growth: 108%
[6]
  growth: 42.9%
[7]
  growth: 62.6%
[8]
  growth: 93.3%
[9]
  growth: 91.7%
[10]
  growth: 48.6%
[11]
  growth: 51.4%
[12]
  growth: 45.8%
[13]
  growth: 67.5%
[14]
  growth: 51.8%
[15]
  growth: 58.1%
[16]
  growth: 85.3%
[17]
  growth: 46.1%

## CC(C)(C)CC(C)(C)c1ccc(OCCOCC[N+](C)(C)CC(=O)[O-])cc1
[18]
  growth: 94.8%
[2]
  growth: 105%
[3]
  growth: 102%
[5]
  growth: 109%
[6]
  growth: 100%
[7]
  growth: 113%
[8]
  growth: 114%
[9]
  growth: 111%
[10]
  growth: 103%
[11]
  growth: 125%
[13]
  growth: 101%
[14]
  growth: 105%
[15]
  growth: 107%
[16]
  growth: 108%
[17]
  growth: 112%

## N#C/C(=C\c1ccc(-c2ccc(F)cc2)o1)c1nc(-c2ccco2)cs1
[18]
  growth: 86.3%
[2]
  growth: 102%
[3]
  growth: 65.1%
[4]
  growth: 19.2%
[5]
  growth: 103%
[6]
  growth: 60%
[7]
  growth: 105%
[8]
  growth: 109%
[9]
  growth: 107%
[10]
  growth: -26.3% (active)
[11]
  growth: 106%
[12]
  growth: 102%
[13]
  growth: 96.5%
[14]
  growth: 11.7%
[15]
  growth: 101%
[16]
  growth: 51%
[17]
  growth: 60.6%

## Cc1ccc(-c2ccc(/C=C(\C#N)c3nc(-c4ccco4)cs3)o2)cc1
[18]
  growth: 89.8%
[2]
  growth: 99.8%
[3]
  growth: 77.5%
[4]
  growth: 28.1%
[5]
  growth: 101%
[6]
  growth: 63.5%
[7]
  growth: 112%
[8]
  growth: 107%
[9]
  growth: 103%
[10]
  growth: -22.8% (active)
[11]
  growth: 103%
[12]
  growth: 98.6%
[13]
  growth: 99.8%
[14]
  growth: 14.5%
[15]
  growth: 98%
[16]
  growth: 54.8%
[17]
  growth: 61.2%

## CC(=O)OC(C)COc1ccc(-c2ccccc2)cc1 (configuration not stated)
[18]
  growth: 97.1%
[2]
  growth: 95.9%
[3]
  growth: 96.8%
[4]
  growth: 106%
[5]
  growth: 109%
[6]
  growth: 112%
[7]
  growth: 107%
[8]
  growth: 103%
[9]
  growth: 118%
[10]
  growth: 88.6%
[11]
  growth: 98.6%
[12]
  growth: 98.6%
[13]
  growth: 100%
[14]
  growth: 103%
[15]
  growth: 81.2%
[16]
  growth: 104%
[17]
  growth: 98.8%

## O=C1C=C(C(O)c2ccc(O)cc2)C(=O)c2ccccc21 (configuration not stated)
[18]
  growth: 87.7%
[2]
  growth: 104%
[3]
  growth: 99.7%
[5]
  growth: 85.8%
[6]
  growth: 86.3%
[7]
  growth: 96.2%
[8]
  growth: 120%
[9]
  growth: 105%
[10]
  growth: 80.2%
[11]
  growth: 88.1%
[13]
  growth: 97.4%
[14]
  growth: 94.1%
[15]
  growth: 96.1%
[16]
  growth: 97%
[17]
  growth: 107%

## Cn1cc(-c2csc(-c3cn(C(=O)OC(C)(C)C)c4ccccc34)n2)c2cccnc21
[1]
  growth: 75.3%
[2]
  growth: 76.3%
[3]
  growth: 104%
[5]
  growth: 74.9%
[6]
  growth: 59.8%
[7]
  growth: 14.6%
[8]
  growth: 73.1%
[9]
  growth: 29.3%
[10]
  growth: 43.4%
[11]
  growth: 60.3%
[12]
  growth: 11.4%
[14]
  growth: 53.6%
[15]
  growth: 56%
[16]
  growth: 65.5%

## CN(C)CCCCC(C(=O)CBr)(c1ccccc1)c1ccccc1
[18]
  growth: 8.41% (active)
[2]
  growth: 25.8%
[3]
  growth: 45.2%
[4]
  growth: 12.1%
[5]
  growth: 79.1%
[6]
  growth: 44.4%
[7]
  growth: -44% (active)
[8]
  growth: 24.2%
[9]
  growth: 43.9%
[10]
  growth: -54.2% (active)
[11]
  growth: 24.3%
[12]
  growth: 36.3%
[13]
  growth: -49.7% (active)
[14]
  growth: 3.55% (active)
[15]
  growth: -60.1% (active)
[16]
  growth: 71.7%
[17]
  growth: 68.8%

## COc1ccc2c(c1)c(-c1nc(-c3c[nH]c4ncccc34)cs1)cn2C
[1]
  growth: 44.3%
[2]
  growth: 80.8%
[3]
  growth: 55%
[5]
  growth: 63.9%
[6]
  growth: 59.8%
[7]
  growth: 103%
[8]
  growth: 77.2%
[10]
  growth: 41.4%
[11]
  growth: 72.8%
[12]
  growth: 69.6%
[13]
  growth: 83.3%
[15]
  growth: 56.7%
[16]
  growth: 83.1%
[17]
  growth: 24%

## CCCC1CCCCN1C(=O)OCC(C)C (configuration not stated)
[1]
  growth: 108%
[2]
  growth: 105%
[3]
  growth: 102%
[4]
  growth: 113%
[5]
  growth: 110%
[6]
  growth: 101%
[7]
  growth: 112%
[8]
  growth: 102%
[9]
  growth: 137%
[10]
  growth: 104%
[11]
  growth: 114%
[12]
  growth: 100%
[13]
  growth: 98.4%
[14]
  growth: 100%
[15]
  growth: 103%
[16]
  growth: 125%
[17]
  growth: 105%

## O=P(O)(c1ccccc1)c1ccccc1I
[18]
  growth: 88.8%
[2]
  growth: 98.2%
[3]
  growth: 103%
[4]
  growth: 102%
[5]
  growth: 86.8%
[6]
  growth: 96.2%
[7]
  growth: 108%
[8]
  growth: 97%
[9]
  growth: 98.8%
[10]
  growth: 84.5%
[11]
  growth: 100%
[13]
  growth: 94.9%
[14]
  growth: 96.6%
[16]
  growth: 107%
[17]
  growth: 103%

## OCC1OC(n2cnc3c(Cl)ncnc32)CC1O (configuration not stated)
[1]
  growth: 98.3%
[2]
  growth: 104%
[3]
  growth: 101%
[4]
  growth: 120%
[5]
  growth: 104%
[6]
  growth: 98.9%
[7]
  growth: 115%
[8]
  growth: 108%
[9]
  growth: 118%
[10]
  growth: 92.1%
[11]
  growth: 114%
[12]
  growth: 104%
[13]
  growth: 98.7%
[14]
  growth: 95.2%
[15]
  growth: 94.1%
[16]
  growth: 108%
[17]
  growth: 107%

## O=C(/C=C/c1ccc2ccccc2c1)Nc1ncc(Cc2ccccc2)s1
[18]
  growth: 16.9%
[2]
  growth: 59.8%
[3]
  growth: 49.5%
[4]
  growth: -37.5% (active)
[5]
  growth: 87.8%
[6]
  growth: 55.6%
[7]
  growth: 10%
[8]
  growth: 29.2%
[9]
  growth: 32.3%
[10]
  growth: 25.7%
[11]
  growth: 72.5%
[12]
  growth: 66.1%
[13]
  growth: 42.6%
[14]
  growth: 50.3%
[15]
  growth: 21%
[16]
  growth: 92%
[17]
  growth: 64.4%

## Cn1cc(-c2nc(-c3c[nH]c4ncccc34)cs2)c2cc(Br)ccc21
[1]
  growth: 72.6%
[2]
  growth: 104%
[3]
  growth: 82.9%
[5]
  growth: 91.9%
[6]
  growth: 76%
[7]
  growth: 118%
[8]
  growth: 98%
[9]
  growth: 75%
[10]
  growth: 84%
[11]
  growth: 99.8%
[12]
  growth: 79.8%
[13]
  growth: 95.8%
[14]
  growth: 35.3%
[15]
  growth: 64.4%
[16]
  growth: 99.8%
[17]
  growth: 62.5%

## COc1ccc(C2(Cl)c3ccccc3N(c3ccccc3)c3ccccc32)cc1
[18]
  growth: 3.25% (active)
[2]
  growth: 6.73% (active)
[3]
  growth: 17%
[4]
  growth: 3.18% (active)
[5]
  growth: -11.1% (active)
[6]
  growth: 17.5%
[7]
  growth: -43.9% (active)
[8]
  growth: -12.9% (active)
[9]
  growth: 21.4%
[10]
  growth: 5.67% (active)
[11]
  growth: 11.3%
[13]
  growth: 0.491% (active)
[15]
  growth: -37.7% (active)
[16]
  growth: -15.6% (active)
[17]
  growth: 6.64% (active)

## CCC(CC)C(=O)OC(C)COc1ccc(C(C)(C)C)cc1 (configuration not stated)
[18]
  growth: 98.2%
[2]
  growth: 86.2%
[3]
  growth: 100%
[4]
  growth: 113%
[5]
  growth: 102%
[6]
  growth: 112%
[7]
  growth: 107%
[8]
  growth: 110%
[9]
  growth: 109%
[10]
  growth: 113%
[11]
  growth: 109%
[12]
  growth: 105%
[13]
  growth: 106%
[15]
  growth: 90.7%
[16]
  growth: 101%
[17]
  growth: 102%

## Cc1ccc2c(c1)c(-c1nc(-c3c[nH]c4ncccc34)cs1)cn2C
[1]
  growth: 72.7%
[2]
  growth: 104%
[3]
  growth: 68.6%
[5]
  growth: 102%
[6]
  growth: 99.2%
[7]
  growth: 139%
[8]
  growth: 109%
[9]
  growth: 89.4%
[10]
  growth: 45.3%
[11]
  growth: 104%
[12]
  growth: 96.5%
[13]
  growth: 112%
[14]
  growth: 17.4%
[15]
  growth: 85.1%
[16]
  growth: 80%
[17]
  growth: 57.8%

## Cn1cc(-c2nc(-c3c[nH]c4ncccc34)cs2)c2cc(Cl)ccc21
[1]
  growth: 34.2%
[2]
  growth: 63.2%
[3]
  growth: 60.3%
[5]
  growth: 71.7%
[6]
  growth: 46.3%
[7]
  growth: 69.9%
[8]
  growth: 61.6%
[9]
  growth: 44.7%
[10]
  growth: 38.9%
[11]
  growth: 70.6%
[12]
  growth: 51.9%
[13]
  growth: 73.3%
[15]
  growth: 32.2%
[16]
  growth: 80.6%
[17]
  growth: 9.88% (active)

## O=c1[nH]ncc(Br)c1Br
[1]
  growth: 23.9%
[2]
  growth: 7.24% (active)
[3]
  growth: 115%
[4]
  growth: -100% (active)
[5]
  growth: 122%
[6]
  growth: 51.2%
[9]
  growth: 38.1%
[10]
  growth: 46.3%
[11]
  growth: 83.2%
[12]
  growth: 64.3%
[13]
  growth: -80.3% (active)
[14]
  growth: 23%
[15]
  growth: 15.2%
[16]
  growth: 54%
[17]
  growth: 45.8%

## CCSc1ncnc2c1ncn2C1OC(CO)C(O)C1O (configuration not stated)
[1]
  growth: 38.5%
[2]
  growth: 29.5%
[3]
  growth: 29.5%
[4]
  growth: 46.1%
[5]
  growth: 41.3%
[6]
  growth: 2.14% (active)
[9]
  growth: 25.4%
[10]
  growth: 29.1%
[11]
  growth: 49%
[12]
  growth: 24%
[13]
  growth: 28.4%
[14]
  growth: 19.2%
[15]
  growth: 12%
[16]
  growth: 8.16% (active)
[17]
  growth: 11.8%
